Assay outcomes as filed in PubChem.
This is a sample that favours compounds with a hit; in the whole collection about 2.4% have one here.
D2 ag-1 = agonists of human D2 dopamine receptor (beta-arrestin); P14416; DiscoveRx PathHunter D2 beta-arrestin, luminescence, 90 min; 100% = 57 uM dopamine signal; activation, % (concentration not given with the values); 360,000 tested, 0.084% active; AID 624465; in the data active = activation above about 40%; inconclusive = between about 15% and that limit
Target sequence (P14416 whole entry, looked up): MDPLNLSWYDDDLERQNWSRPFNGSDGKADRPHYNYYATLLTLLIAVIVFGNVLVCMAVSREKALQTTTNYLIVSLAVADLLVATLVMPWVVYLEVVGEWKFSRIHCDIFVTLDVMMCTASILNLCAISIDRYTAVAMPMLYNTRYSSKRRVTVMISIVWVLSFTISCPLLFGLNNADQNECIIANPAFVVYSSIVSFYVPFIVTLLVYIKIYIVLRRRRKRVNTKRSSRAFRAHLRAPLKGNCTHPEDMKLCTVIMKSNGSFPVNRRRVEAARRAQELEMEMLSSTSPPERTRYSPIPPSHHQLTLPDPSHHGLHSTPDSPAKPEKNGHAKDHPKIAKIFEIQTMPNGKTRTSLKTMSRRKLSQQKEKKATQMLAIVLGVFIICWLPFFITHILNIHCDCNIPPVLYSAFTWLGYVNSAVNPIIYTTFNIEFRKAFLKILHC
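Agonist mode: compounds alone added to overnight-plated D2 PathHunter cells for 90 min at 37 C, with 57 uM final dopamine (EC100) defining full response. Beta-arrestin recruitment detected by chemiluminescent reagent, read after 1 h at ambient temperature.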
D2 ag-2 = activates the human D2 dopamine receptor. P14416. HEK293 T-REx D2 cells, calcium flux agonist mode. activation, % at 2 µM. 340,000 tested, 0.53% active;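 active = activation over 3 SD above normal in the single-dose calcium agonist read, cut at about 30% in these data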; note: 0% is about no effect
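HEK293 Trex D2 cells, tetracycline-induced, o/n 30 C 5% CO2; no-wash Ca dye, RT 30–90 min; 10-cycle baseline, 23 nl cpd added, kinetic Ca read 180 s; agonist hits = positive Ca response.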
D2 PAM-1 = D2 dopamine receptor (human) potentiation | potentiation, % at 10 µM | HEK293 T-REx D2, calcium flux, EC20 dopamine potentiation | 340,000 tested, 0.34% active | P14416;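 active = potentiation over 3 SD above the plate norm, cut at about 30% in these data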; note: 0% is about no effect
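Calcium flux readout, no-wash dye, 1 read/s. Inducible HEK293 Trex D2 line, overnight 30 C. Compound alone 180 s (agonist flags), then EC20 dopamine, another 180 s to score potentiation.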
D2 PAM-2 = human D2 receptor positive allosteric modulation; P14416; DiscoveRx D2 beta-arrestin cells, luminescence, 90 min; 100% = 57 uM dopamine signal; potentiation, % (concentration not given with the values); 360,000 tested, 0.23% active; in the data active = potentiation above about 50%; inconclusive = mostly about 30% to 49%
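D2 cells co-treated with compound plus 50 nM dopamine (EC20) for 90 min at 37 deg C to detect potentiation. Beta-arrestin recruitment was read as enzyme-fragment luminescence after 1 h at ambient temperature. Full response was set by 57 uM dopamine.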
D2 antag = antagonists of human D2 dopamine receptor. AID 485344. 340,000 tested, 2% active. HEK293 TREx D2 cells, calcium flux, dopamine EC80. P14416. inhibition, % at 10 µM; in the data active = inhibition above about 30%; inactive = below that, where a call was filed; note: 0% is about no effect
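Antagonism is scored as inhibition of an EC80 dopamine-evoked calcium signal in a force-coupled, tetracycline-inducible HEK293 T-REx D2 line, with compound present 180 s before agonist.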
An asterisk follows results filed as active.

Screening CCOC(=O)N1CCC(Nc2c(NCCN3CCN(Cc4ccccc4)CC3)c(=O)c2=O)CC1 returned D2 ag-1 -0.4, D2 ag-2 0.3, D2 PAM-1 -15.4, D2 PAM-2 -19.2 and D2 antag 23.3.
O=C(Nc1ccc(Br)cc1)c1ccc2ncsc2c1 was read as D2 ag-1 1.0, D2 ag-2 -0.2, D2 PAM-1 -26.9, D2 PAM-2 -12.7 and D2 antag 36.2*.
For Cc1cc(C)c(Cn2c(CCNC(=O)c3ccco3)nc3ccccc32)c(C)c1 the results were D2 PAM-1 -7.8.
O=C(NCc1ccco1)c1cccc(C(F)(F)F)c1 was read as D2 ag-1 -5.7, D2 ag-2 1.8, D2 PAM-1 0.3, D2 PAM-2 -1.7 and D2 antag -6.7.
Screening CC(=O)Nc1cccc(NC(=O)CSc2nnc(Cc3cccn3C)n2-c2ccc(F)cc2)c1 returned D2 ag-1 -2.8, D2 ag-2 -2.8, D2 PAM-1 -2.3, D2 PAM-2 -18.6 and D2 antag 48.8*.
For CC1CC(C)CN(CC(O)COC2CC(C)CC(C)(C)C2)C1 (configuration not stated) the results were D2 ag-1 -5.1 and D2 PAM-2 -24.1.
For O=C(CSc1nc(-c2ccccc2)c2ccccc2n1)Nc1ccc(F)cc1 the results were D2 ag-2 0.5 and D2 PAM-1 6.3.
Screening COc1ccc(C)cc1NC(=S)NC(C)c1ccc(OC)c(OC)c1 (configuration not stated) returned D2 ag-1 -0.3, D2 ag-2 1.2, D2 PAM-1 -2.0, D2 PAM-2 53.1* and D2 antag -10.5.
`Cc1nc2ccccc2n2c(O)c(CC(=O)O)cc12` gave D2 ag-1 14.2, D2 ag-2 2.0, D2 PAM-1 -6.7, D2 PAM-2 79.3* and D2 antag 1.6.
`c1ccc(-c2ncnc3nc4n(c23)CCC4)cc1` gave D2 ag-1 -0.4, D2 ag-2 0.2, D2 PAM-1 -1.8, D2 PAM-2 -4.0 and D2 antag 33.7*.
For O=C(CCN1CCCO1)N1CCCC(N2CCN(c3ccccc3F)CC2)C1 (configuration not stated) the results were D2 ag-1 -0.7, D2 ag-2 -2.3, D2 PAM-1 -6.1, D2 PAM-2 -10.5 and D2 antag 6.6.
`CCOC(=O)C1(Cc2ccccc2C(F)(F)F)CCN(C2CCC2)CC1` gave D2 ag-1 -5.0, D2 ag-2 -1.7, D2 PAM-1 -18.4, D2 PAM-2 -30.8 and D2 antag 32.1*.
`O=C1CCCN1Cc1ccccc1` gave D2 ag-1 -6.3, D2 ag-2 0.4, D2 PAM-1 1.2, D2 PAM-2 -5.8 and D2 antag 30.4*.
Screening Cn1cc(C(=O)NC2CCCCCCC2)c(=O)c2cc(S(=O)(=O)N3CCCC3)ccc21 returned D2 ag-1 -2.1, D2 ag-2 1.6, D2 PAM-1 31.7*, D2 PAM-2 -6.1 and D2 antag -9.5.
CCCCCc1cc(=O)oc2c(C(CCN3CCN(c4ccccc4)CC3)c3ccc(N(C)C)cc3)c(OC)cc(OC)c12 (configuration not stated) was read as D2 ag-1 1.3, D2 ag-2 7.1, D2 PAM-1 3.7, D2 PAM-2 -18.3 and D2 antag 21.2.
Screening CC(C)[C@H](NC(=O)[C@H]1N2C(=O)c3ccccc3C2SC1(C)C)C(=O)NCc1ccco1 (some centres not stated) returned D2 ag-1 -2.0, D2 ag-2 -0.1, D2 PAM-1 -8.8, D2 PAM-2 -7.5 and D2 antag 9.0.
Screening CCCCN(C)C(=O)c1ccc(Nc2nc(C(N)Cc3ccc(C(F)(F)F)cc3)cs2)nc1 (configuration not stated) returned D2 ag-1 8.1 and D2 PAM-2 -2.7.
For Cc1cc(C)nc(N2CCCC(C(=O)Nc3nnc(C(C)(C)C)s3)C2)n1 (configuration not stated) the results were D2 ag-1 1.6, D2 ag-2 -2.5, D2 PAM-1 3.3, D2 PAM-2 -10.7 and D2 antag 47.9*.
Screening Cc1ccccc1NS(=O)(=O)c1cc2c(cc1C)NC(=O)CO2 returned D2 ag-1 -2.3, D2 ag-2 6.3, D2 PAM-1 13.7, D2 PAM-2 -0.1 and D2 antag 10.7.
Screening Cc1ccc(N(Cc2ccccc2)C(=O)c2ccc(F)c(S(=O)(=O)N3CCOCC3)c2)cc1 returned D2 ag-1 -7.2, D2 ag-2 0.2, D2 PAM-1 -4.3, D2 PAM-2 -12.2 and D2 antag 59.0*.
`O=C(COc1coc(CN2CCN(c3ccccc3F)CC2)cc1=O)Nc1ccccc1` gave D2 ag-1 -2.6 and D2 PAM-2 0.2.
Screening CCN(CC)Cc1nc2c(c(=O)[nH]1)C1(CCCCC1)Cc1ccccc1-2 returned D2 ag-1 -0.2, D2 ag-2 0.5, D2 PAM-1 -3.8, D2 PAM-2 -15.1 and D2 antag -3.3.
O=C(O)CCc1ccc(-c2cccs2)n1CCC(=O)O was read as D2 ag-1 -3.6, D2 ag-2 0.7, D2 PAM-1 8.2, D2 PAM-2 9.6 and D2 antag -0.6.
`CCc1ccc(CNC(=O)c2cnc3c(C)cccn3c2=O)cc1` gave D2 ag-2 0.0 and D2 PAM-1 1.1.
CC(C)NC(=O)Cc1ccc(Br)cc1 was read as D2 ag-1 -0.7, D2 ag-2 0.6, D2 PAM-1 3.8, D2 PAM-2 6.2 and D2 antag 4.3.
Screening Clc1cccc(CNc2ccn3nc(-c4cccc(Cl)c4)cc3n2)c1 returned D2 ag-1 inconclusive and D2 PAM-2 5.7.
For Cc1ccc(CN2C(=O)C(=O)N(CC(N)=O)C2=O)cc1 the results were D2 ag-1 -2.6, D2 ag-2 1.0, D2 PAM-1 -5.1, D2 PAM-2 -11.5 and D2 antag -10.5.
For O=C(CCCCCn1c(=O)c2sccc2n(CC(=O)Nc2cccc(Cl)c2)c1=O)NCc1ccc2c(c1)OCO2 the results were D2 ag-2 1.9 and D2 PAM-1 17.2.
O=S1(=O)CC(O)C(NCc2ccco2)C1 (configuration not stated) was read as D2 ag-1 0.2, D2 ag-2 0.8, D2 PAM-1 -5.9, D2 PAM-2 -11.0 and D2 antag 33.9*.
For CC(C)OCCCNC(=O)c1ccc2c(c1)S(=O)(=O)c1ccccc1C2=O the results were D2 ag-1 1.4, D2 ag-2 0.0, D2 PAM-1 3.6, D2 PAM-2 72.0* and D2 antag 19.2.
For Cc1c(Cl)cccc1NC(=O)N1CCN(C(=O)c2ccco2)CC1 the results were D2 ag-1 -3.6, D2 ag-2 31.4*, D2 PAM-1 -2.9, D2 PAM-2 -3.7 and D2 antag -3.8.
